Among the data in PubChem BioAssay AID488777 (Sanford-Burnham Center for Chemical Genomics, 2010) are IC50 values, retold here.

Unmarked numbers belong to inactive results. No rule for the calls is given here.

A short description of this experiment: assay artefact check, AlphaScreen readout interference – biochemical, artefact control for SUMOylation inhibitor project, SAR follow-up (AID 488777). The following applies: purified counter-screen enzymes, TR-FRET, 60 min. (In Alpha technology, singlet oxygen from a donor bead excites a nearby acceptor bead.)

In general, IC50 refers to the concentration needed to halve the response being measured. `CCCCNC(=O)c1c(NC(=O)c2ccccc2)n(Cc2ccccc2)c2nc3ccccc3nc12`: the IC50 was more than 100 µM.
